Shown are actives, neighbours in structure and some others; about 2.4% of the full set was active somewhere.
D2 ag-1 = activates the human D2 dopamine receptor; DiscoveRx PathHunter D2 beta-arrestin, luminescence, 90 min; 100% = 57 uM dopamine signal; actives 0.084% (n = 360,000); P14416; AID 624465; activation, % (concentration not given with the values); in the data active means activation above about 40%; inconclusive means between about 15% and that limit
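DiscoveRx PathHunter D2 beta-arrestin cells (2,100/well) attached overnight, then compound-stimulated 90 min at 37 C in HBSS/10 mM HEPES/0.1% Tween-20 buffer; beta-galactosidase complementation read by luminescence after 1 h at ambient temperature. Dopamine 57 uM final (EC100) as control.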
D2 PAM-1 = positive allosteric modulators of human D2 dopamine receptor; P14416; HEK293 T-REx D2, calcium flux, EC20 dopamine potentiation; potentiation, % at 10 µM; actives 0.34% (n = 340,000);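 active means potentiation over 3 SD above the plate norm, cut at about 30% in these data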; further: 0% is about no effect
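Cells plated with tetracycline inducer and held overnight at 30 C; calcium dye loaded 30–90 min at room temperature; baseline taken, compound added and read 180 s; EC20 dopamine then added and read 180 s.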
D2 antag = antagonizes the human D2 dopamine receptor. P14416. HEK293 TREx D2 cells, calcium flux, dopamine EC80. inhibition, % at 10 µM. actives 2% (n = 340,000). AID 485344; in the data active means inhibition above about 30%; inactive means below that, where a call was filed; further: 0% is about no effect
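Compounds are added to dye-loaded, induced HEK293 T-REx cells coupled to calcium release via D2; after a 3 min kinetic read an EC80 dopamine stimulus is given and fluorescence is recorded for 3 more min.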
D2 ag-2 = D2 dopamine receptor (human) agonism; P14416; HEK293 T-REx D2 cells, calcium flux agonist mode; activation, % at 2 µM; actives 0.53% (n = 340,000); AID 485358;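 active means activation over 3 SD above normal in the single-dose calcium agonist read, cut at about 30% in these data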; further: 0% is about no effect
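Agonism is scored from calcium flux in a force-coupled, inducible HEK293 cell line expressing D2, read kinetically for 180 s after compound addition against dopamine controls.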
D2 PAM-2 = potentiates the human D2 dopamine receptor allosterically. DiscoveRx D2 beta-arrestin cells, luminescence, 90 min; 100% = 57 uM dopamine signal. potentiation, % (concentration not given with the values). P14416. actives 0.23% (n = 360,000). AID 624464; in the data active means potentiation above about 50%; inconclusive means mostly about 30% to 49%
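PathHunter beta-arrestin assay in DiscoveRx D2 cells. Compounds were added with an EC20 of dopamine (50 nM final) for 90 min at 37 deg C. Luminescence was read 1 h after detection reagent, with 57 uM dopamine as the EC100 control.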
D3 ag = confirmation of human D3 dopamine receptor agonists, beta-arrestin; Potency, µM (top dose mostly 76.9 µM), for inactives: top-dose activation, hits mostly activators; shares compounds with D2 ag-2; actives 4% (n = 2,300); DiscoveRx D3 beta-arrestin cells, luminescence, 90 min; AID 720506;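 further: potency means the concentration at half of the fitted maximal effect; 100% = dopamine control response; nearly all actives have a fitted effect of over 70% in size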
Target sequence (P35462 whole entry, looked up): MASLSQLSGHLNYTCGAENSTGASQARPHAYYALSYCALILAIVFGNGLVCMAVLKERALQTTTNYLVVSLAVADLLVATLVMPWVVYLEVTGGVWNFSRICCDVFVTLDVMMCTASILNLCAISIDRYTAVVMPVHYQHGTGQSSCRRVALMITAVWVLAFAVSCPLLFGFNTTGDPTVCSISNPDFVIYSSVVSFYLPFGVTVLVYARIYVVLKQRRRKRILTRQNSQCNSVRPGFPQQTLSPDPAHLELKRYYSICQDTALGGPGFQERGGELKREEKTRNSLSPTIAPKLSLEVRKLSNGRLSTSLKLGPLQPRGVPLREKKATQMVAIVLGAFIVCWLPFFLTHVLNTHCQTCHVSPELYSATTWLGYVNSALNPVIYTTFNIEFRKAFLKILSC
D2 ag-3 = activates human D2 dopamine receptor in D3 counterscreen; shares compounds with D2 ag-2; DiscoveRx PathHunter D2 beta-arrestin, luminescence, 90 min; response scale: percent relative to full dopamine signal; Potency, µM (doses to about 76.9 µM), for inactives: at the top dose activation, actives largely listed as activators; actives 5.9% (n = 2,300); further: potency means the concentration at half of the fitted maximal effect; % of control where 0% means no effect; nearly all actives have a fitted effect of over 70% in size
Starred values were filed as active, the others as inactive; ? = inconclusive; . = no result shown. Unless noted, the call rests on the fitted dose curve; in most records, active means well fitted activation curve with a large enough effect; inconclusive means small, poorly fitted or top-dose-only effect; inactive means flat fitted curve, though single readings scatter.

SMILES | D2 ag-1 | D2 PAM-1 | D2 antag | D2 ag-2 | D2 PAM-2 | D3 ag | D2 ag-3
O=C(O)CC1Sc2ccccc2NC1=O (centres undefined) | -6 | -28 | 6 | 51* | -19 | -7% | -2%
COC(=O)c1c(-c2ccccc2OC)sc2ccccc12 | -1 | -3 | -8 | 0 | -5 | -5% | -2%
Cc1ccc(NC(=O)Cn2c(C)cc(C)c(C#N)c2=O)cc1 | . | -3 | . | 2 | . | . | .
COc1cc2[nH]c(=S)nc(NCC3CCCO3)c2cc1OC (centres undefined) | -1 | 4 | 32* | 0 | -7 | 1% | -6%
CCN(c1ccccc1)S(=O)(=O)c1ccc2[nH]cc(C(=O)NCc3ccc(C)cc3)c(=O)c2c1 | . | 4 | . | 9 | . | . | .
NC(=O)NC(=O)COC(=O)[C@H](Cc1ccccc1)NC(=O)c1cccs1 | -2 | 4 | 10 | 17 | -19 | 14% | -5%
C(=N\Nc1nc(-c2ccccc2)cs1)/c1ccncc1 | 4 | -5 | -15 | 1 | -5 | . | .
Cc1nn(C(C)C(=O)N2CCCC2)c(=O)c2nn(-c3ccccc3)c(C)c12 (centres undefined) | 0 | 2 | 6 | 0 | -31 | . | .
COc1ccc(C)cc1NC(=O)CCN1CCN(c2ccccc2F)CC1 | 9 | -24 | 80* | 74* | 18 | -4% | ?
CCOC(=O)N1CCc2c(sc(N)c2C#N)C1 | ? | -26 | 58* | 74* | 54* | ? | ?
CC(=O)Nc1ccccc1-c1nc2ccccc2n(CC(=O)c2ccc(C)c(C)c2)c1=O | . | -2 | . | -2 | . | . | .
O=C(Nc1nc2n(n1)C(c1ccc(F)cc1)C=C(c1ccc(Cl)cc1)N2)c1ccc([N+](=O)[O-])cc1 (centres undefined) | . | -1 | . | . | . | . | .
CCN(CC)S(=O)(=O)c1ccc2c(c1)N(CC(=O)N1CCN(c3cccc(OC)c3)CC1)C(=O)CO2 | . | 0 | . | 0 | . | . | .
Cc1ccc(Nc2nc(N)nc(CN3CCN(C(=O)c4ccco4)CC3)n2)cc1Cl | ? | -26 | 38* | 67* | 14 | -4% | ?
CCCN1CCN(CCCNC(=O)c2ccc3c(=O)n(CCc4ccccc4)c(=O)[nH]c3c2)CC1 | 9 | -23 | 31* | 68* | 6 | -3% | 17%
COc1ccc2[nH]c(=O)c(CN(CCc3ccccc3)Cc3nnnn3CC3CCCO3)cc2c1 (centres undefined) | -1 | -19 | -14 | 28 | -13 | ? | 6%
CCOc1ccc(CC(=O)Nc2c(C(=O)c3ccccc3)oc3ccc(OC)cc23)cc1OCC | . | -4 | . | 1 | . | . | .
COc1cc2c(cc1OC)CN(C(=O)CCCN1C(=O)c3ccccc3C1=O)CC2 | -1 | 3 | -14 | 0 | 3 | . | .
COc1ccccc1NC(=O)c1ccc(NC(=O)CN2CCN(C(=O)c3ccco3)CC2)cc1 | 11 | -7 | 41* | 51* | 19 | ? | 20%
CCOCCCn1c(=S)[nH]c2cc(C(=O)NCCN(CC)CC)ccc2c1=O | 9 | -12 | . | . | 1 | -8% | 12%
Cc1c(C(=O)OCC(=O)N2C(C)CCCC2C)oc2ccccc12 (centres undefined) | -1 | -1 | -12 | 30 | -9 | -9% | 13%
CC(CCc1ccccc1)NC(=O)CN1CCc2ccccc2C1 (centres undefined) | 15 | -17 | 68* | 71* | 4 | -4% | ?
O=[N+]([O-])c1ccc(CN2CCN(c3ncccn3)CC2)cc1 | 49* | -27 | 85* | 83* | ? | ? | 18µM*
O=C(CSc1ccc(-c2ccccn2)nn1)Nc1cccc(F)c1 | 2 | -20 | -11 | 71* | -4 | 10% | 9%
CCc1ccccc1NC(=S)N1CCN(c2ccccc2F)CC1 | -4 | -1 | 14 | 15 | -15 | -1% | 2%

Screening data: PubChem BioAssay, National Center for Advancing Translational Sciences (NCATS)
